Several values for one entry are separate records, joined by “and”; a condition that tells them apart may be missing. Equal values may be shown once. A number with no mark means an inactive call. The rule behind the calls is not given here. Positions of bridges follow the written chain, without caps; N, C: chain ends. Non-standard residues stand in square brackets, D forms with d. Residues, ends and D or L forms follow the SMILES beside them. ξ: configuration not given here. *: point of attachment. ξDab(CH2SO3H) = NC(CCNCS(=O)(=O)O)C(=O)O; Heptanoyl(6-Me) = CC(C)CCCCC(=O)*; Dab = NCC[CH](N)C(=O)O
Test system: Aerobactin synthetase IucA (Klebsiella pneumoniae hvKP1)
Assay: Biochemical IucA enzyme inhibition primary screen of the Spectrum library (AID 1346200);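 note: 100% = wells without compound and 0% = wells lacking enzyme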
Conditions: malachite green pyrophosphate, A620, at 8 µM, active compounds read low

Row | SMILES | activity remaining
1 | CC(=O)O[C@@H]1CC2C(C)(C)C(=O)[C@@H]3O[C@@H]3[C@]2(C)C2CC[C@]3(C)C(=CC(=O)O[C@H]3c3ccoc3)[C@@]21C (stereo not given in full) | 99.4%
2 | CC(=O)NC(C(=O)O)C(C)(C)SN=O (stereo not given) | 97%
3 | C[N+](C)(C)CCOP(=O)([O-])OP(=O)(O)OC[C@H]1OC(n2ccc(N)nc2=O)[C@H](O)[C@@H]1O (stereo not given in full) | 118%
4 | C[N+]1(C)C[C@H](O)[C@H](C(=O)[O-])C1 | 94.3%
5 | Cc1cc(=O)c2c(O)c(C)c(O)cc2o1 | 108%
6 | CC(=O)Nc1c(I)cc(I)c(C(=O)O)c1I | 119%
7 | Cc1cc(O)c(C=O)c(O)c1C(=O)O | 124%
8 | C[C@H]1[C@H](C)CC[C@]2(CO)CC[C@]3(C)C(=CCC4[C@@]5(C)CC[C@H](O)C(C)(C)C5CC[C@]43C)[C@H]12 (stereo not given in full) | 117%
9 | CC1=C(C/C=C(\C)CCC[C@H](C)CCC[C@H](C)CCCC(C)C)C(=O)c2ccccc2C1=O | 114%
10 | C=C(CC)C(=O)c1ccc(OCC(=O)O)c(Cl)c1Cl | 100%
11 | COC(=O)C[C@@H]1C2(C)C(=O)[C@@H](CC3=C4CC(O)O[C@@H](c5ccoc5)[C@]4(C)CCC32)[C@H](O)C1(C)C (stereo not given in full) | 128%
12 | O=C(O)CCC(=O)OC[C@@H](NC(=O)C(Cl)Cl)[C@H](O)c1ccc([N+](=O)[O-])cc1 | 110%
13 | C[C@]12C=CC(=O)C=C1CCC1C3C[C@@H](O)[C@](O)(C(=O)CO)[C@@]3(C)C[C@H](O)[C@@]12F (stereo not given in full) | 125%
14 | CCCCCCCCCCCC1=C(O)C(=O)C=C(O)C1=O | 102%
15 | CC1(C)CC[C@]2(C(=O)O)CC[C@]3(C)C(=CCC4[C@@]5(C)CC[C@H](O)C(C)(C)C5[C@H](O)C[C@]43C)C2C1 (stereo not given in full) | 76.1%
16 | Cc1ncc([N+](=O)[O-])n1CC(C)O (stereo not given) | 112%
17 | CC(=O)O[C@@H]1CC2C(C)(CC[C@H](O)C2(C)C)C2CC[C@]3(C)C(=CC(=O)O[C@H]3c3ccoc3)C21C (stereo not given in full) | 95.5%
18 | CN[C@@H]1C(OC2[C@H](O[C@H]3[C@H](O)[C@@H](O)[C@H](N=C(N)N)[C@@H](O)[C@@H]3N=C(N)N)OC(C)[C@]2(O)CO)OC(CO)C(O)C1O (stereo not given in full) | 111%
19 | Nc1ccn(C2O[C@H](CO)[C@@H](O)[C@H]2O)c(=O)n1 (stereo not given in full) | 101%
20 | CCC(C)C1NC(=O)C(CCNCS(=O)(=O)O)NC(=O)C(NC(=O)C(CCNCS(=O)(=O)O)NC(=O)C(NC(=O)C(CCNCS(=O)(=O)O)NC(=O)CCCCC(C)C)C(C)O)CCNC(=O)C(C(C)O)NC(=O)C(CCNCS(=O)(=O)O)NC(=O)C(CCNCS(=O)(=O)O)NC(=O)C(C(C)CC)NC1=O (stereo not given) ({Heptanoyl(6-Me)}-[ξDab(CH2SO3H)]T[ξDab(CH2SO3H)][Dab][ξDab(CH2SO3H)]II[ξDab(CH2SO3H)][ξDab(CH2SO3H)]T; lactam 4-C; configuration not given here) | 120%

Row | SMILES | activity remaining
21 | CC(=O)N[C@@H](CC(C)C)C(=O)O | 93.2%
22 | Cc1c(Cl)cccc1Nc1ccccc1C(=O)O | 82.9%
23 | COc1ccc2c(c1)O[C@@H]1COc3cc(OC)c(OC)cc3[C@@H]1C2=O | 111%
24 | COC(=O)C(C)c1ccc(C(=O)c2cccs2)cc1 (stereo not given) | 103%
25 | CCCCCCCCCCCCCCC(C(=O)O)C(O)(CC(=O)OC)C(=O)O (stereo not given) | 128%
26 | CC(C(=O)O)[C@H]1CCC2C3CC=C4C[C@@H](O)CC[C@]4(C)C3CC[C@@]21C (stereo not given in full) | 98.4%
27 | C1CCN2C[C@@H]3C[C@H](CN4CCCC[C@@H]34)[C@H]2C1 | 106% and 89.3%
28 | C#C[C@]1(O)CCC2C3CCC4=CC(=O)CC[C@@H]4C3CC[C@@]21C (stereo not given in full) | 108%
29 | C=CC(N)CCC(=O)O (stereo not given) | 119%
30 | OCCOCCN1CCN(C2=Nc3ccccc3Sc3ccccc32)CC1 | 105%
31 | COc1c(OC)c2occc2c2oc(=O)ccc12 | 122%
32 | CC(C)c1c(O)c(-c2cc3c(c(C(C)C)c2O)CCC2C(C)(C)CCC[C@]32C)cc2c1CCC1C(C)(C)CCC[C@]21C (stereo not given in full) | 102%
33 | CCCc1cc(OC)c2c(c1)OCO2 | 106%
34 | OCC(O)C(O)C(O)CO (stereo not given) | 112% and 92.5%
35 | C[N+]1(C)C2CC[C@H]1CC(OC(=O)C(O)c1ccccc1)C2 (stereo not given in full) | 95%
36 | CC1(C)O[C@@H]2CC3C4CCC5=CC(=O)C=C[C@]5(C)[C@@]4(F)[C@@H](O)C[C@]3(C)[C@]2(C(=O)CO)O1 (stereo not given in full) | 116%
37 | Cc1cccc(C)c1NC(=O)C1CCCCN1C (stereo not given) | 123%
38 | C[C@@H]1CC2C3CCC4=CC(=O)C=C[C@]4(C)[C@@]3(F)[C@@H](O)C[C@]2(C)[C@@]1(O)C(=O)CO (stereo not given in full) | 119%
39 | CC1(C)CC[C@]2(C)CC[C@]3(C)C(=CCC4[C@@]5(C)CC[C@H](O)C(C)(C)C5CC[C@]43C)C2C1 (stereo not given in full) | 121%
40 | COc1ccc(CCN2CCC(Nc3nc4ccccc4n3Cc3ccc(F)cc3)CC2)cc1 | 124%
